Laboratory results as given in PubChem BioAssay (NCI).
The panel holds about 79,000 compounds, 15% with a hit somewhere; the sample as a whole holds those more often. Unmarked numbers belong to inactive results. Activity calls are given as the source filed them. No stated cut-off is given here; in the data, active means growth inhibition above about 70%; inactive means the rest.

Experiments:
[1] = NCI Yeast Anticancer Drug Screen. Data for the rad52 strain (AID 147);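 further: 0% = growth of vehicle-treated control cultures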; conditions: S. cerevisiae rad52 mutant growth inhibition, hits give high values
Procedure, shortened: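 Screen used a yeast mutant impaired in DNA repair. After compound exposure, growth was measured. Values reflect inhibition compared with vehicle-treated cells.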

[2] = NCI Yeast Anticancer Drug Screen. Data for the wt1 strain (AID 149);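 further: 0% = growth of vehicle-treated wt1 cultures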; conditions: S. cerevisiae wt1 strain (SPY 50644) growth inhibition, hits give high values
Procedure, shortened: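 Compounds are added to wt1 yeast cultures. Growth is then measured. Inhibition is expressed relative to vehicle-treated controls.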

[3] = NCI Yeast Anticancer Drug Screen. Data for the rad50EPP+ strain (AID 151);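 further: 0% = growth of vehicle-treated control cultures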; conditions: S. cerevisiae rad50 mutant strain, hits give high values
Procedure, shortened: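 Exposing the rad50EPP+ strain to each compound, growth was compared with vehicle-only cultures to give inhibition.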

[4] = NCI Yeast Anticancer Drug Screen. Data for the mgt1 strain (AID 153); conditions: S. cerevisiae mgt1 mutant growth inhibition, hits give high values
Procedure, shortened: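 Genetically defined yeast (mgt1) treated with compound; inhibition of growth expressed against vehicle-treated controls.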

[5] = NCI Yeast Anticancer Drug Screen. Data for the rad50 strain (AID 155);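 further: 0% = growth of vehicle-only cultures of the same strain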; conditions: S. cerevisiae rad50 strain growth inhibition, hits give high values
Procedure, shortened: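 Inhibition values express reduced yeast growth in compound-treated cultures relative to vehicle-treated controls.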

[6] = NCI Yeast Anticancer Drug Screen. Data for the mec2-1 strain (AID 157); conditions: S. cerevisiae mec2-1 strain, hits give high values
Procedure, shortened: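 Readout is yeast growth inhibition, normalised to vehicle-treated controls, in the mec2-1 strain exposed to compound.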

[7] = NCI Yeast Anticancer Drug Screen. Data for the rad14 strain (AID 159);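 further: 0% = growth of vehicle-treated control cultures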; conditions: S. cerevisiae rad14 strain growth inhibition, hits give high values
Procedure, shortened: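 A mutant yeast strain defective in DNA damage repair is treated with compound; inhibition of its growth is scored against untreated, vehicle-exposed cultures.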

[8] = NCI Yeast Anticancer Drug Screen. Data for the sgs1 mgt1 strain (AID 161);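 further: 0% = growth of cultures given vehicle only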; conditions: S. cerevisiae sgs1 mgt1 strain, hits give high values
Procedure, shortened: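 Percent growth inhibition was derived by comparing compound-exposed mutant yeast with vehicle-exposed cultures. The strain carries alterations in DNA damage repair.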

[9] = NCI Yeast Anticancer Drug Screen. Data for the CLN2oe strain (AID 163);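 further: 0% = growth of vehicle-only control cultures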; conditions: S. cerevisiae CLN2oe strain, hits give high values
Procedure, shortened: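 Values reflect how much compound exposure reduced yeast growth, referenced to vehicle-exposed cells. Assay organism is a strain with a defined genetic change affecting cell-cycle control.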

[10] = NCI Yeast Anticancer Drug Screen. Data for the cln2 rad14 strain (AID 165);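 further: 0% = growth equal to vehicle treated cultures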; conditions: S. cerevisiae cln2 rad14 strain, hits give high values
Procedure, shortened: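 Relative to vehicle controls, growth inhibition of compound-treated cln2 rad14 yeast was recorded.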

[11] = NCI Yeast Anticancer Drug Screen. Data for the bub3 strain (AID 167); conditions: S. cerevisiae bub3 mutant strain, hits give high values
Procedure, shortened: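 Steps: expose the mutant yeast strain to compound; grow alongside vehicle-treated cultures; measure growth; express inhibition against the vehicle cultures.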

[12] = NCI Yeast Anticancer Drug Screen. Data for the wt2 strain (AID 169);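 further: 0% = growth of vehicle-treated yeast cultures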; conditions: S. cerevisiae wt2 strain growth inhibition, hits give high values
Procedure, shortened: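 Values express reduction in yeast growth under compound treatment, referenced to vehicle-treated cells.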

[13] = NCI Yeast Anticancer Drug Screen. Data for the mlh1 strain (AID 171);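 further: 0% = growth of vehicle-treated control cultures of the same strain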; conditions: S. cerevisiae mlh1 strain growth inhibition, hits give high values
Procedure, shortened: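 Steps: expose the defined-mutant yeast strain to compound; expose a parallel culture to vehicle; measure growth; express compound effect as inhibition relative to the vehicle culture.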

[14] = NCI Yeast Anticancer Drug Screen. Data for the sgs1 strain (AID 173);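 further: 0% = growth of vehicle-only control cultures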; conditions: S. cerevisiae sgs1 mutant, hits give high values
Procedure, shortened: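 Treat defined-mutant yeast with compound; measure growth; calculate inhibition relative to vehicle-treated cells.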

[15] = NCI Yeast Anticancer Drug Screen. Data for the mlh1 rad18 strain (AID 175); conditions: S. cerevisiae mlh1 rad18 strain growth inhibition, hits give high values
Procedure, shortened: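 Test agents were incubated with a yeast strain of defined genotype (DNA damage repair defect). Inhibition of growth was derived by comparison with vehicle-exposed cultures.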

[16] = NCI Yeast Anticancer Drug Screen. Data for the rad18 strain (AID 177); conditions: S. cerevisiae rad18 mutant growth inhibition, hits give high values
Procedure, shortened: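 A genetically defined yeast mutant impaired in DNA damage repair was treated with test compounds, then its growth was measured against cultures receiving vehicle alone.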

[17] = at 5.0 µM (retest, dose inferred, filed as 0.5)
[18] = at 50.0 µM (retest, dose inferred, filed as 5.0)

CC(C)(C)c1cc([N+](=O)[O-])cc([N+](=O)[O-])c1O
growth inhibition ([1]; at 1.2 µM): -11% | growth inhibition ([1]; at 3.7 µM): -17% | growth inhibition ([1]; at 11.0 µM): -1% | growth inhibition ([1]; at 33.0 µM): 17% | growth inhibition ([1]; at 100.0 µM): 33% | growth inhibition ([2]; at 1.2 µM): -16% | growth inhibition ([2]; at 3.7 µM): -23% | growth inhibition ([2]; at 11.0 µM): -7% | growth inhibition ([2]; at 33.0 µM): 12% | growth inhibition ([2]; at 100.0 µM): 38% | growth inhibition ([3]; at 1.2 µM): -54% | growth inhibition ([3]; at 3.7 µM): -54% | growth inhibition ([3]; at 11.0 µM): -44% | growth inhibition ([3]; at 33.0 µM): -25% | growth inhibition ([3]; at 100.0 µM): -13% | growth inhibition ([4]; at 1.2 µM): -52% | growth inhibition ([4]; at 3.7 µM): -34% | growth inhibition ([4]; at 11.0 µM): 21% | growth inhibition ([4]; at 33.0 µM): -11% | growth inhibition ([4]; at 100.0 µM): 43% | growth inhibition ([5]; at 1.2 µM): -24% | growth inhibition ([5]; at 3.7 µM): -26% | growth inhibition [5, 17]: 46% | growth inhibition ([5]; at 11.0 µM): -5% | growth inhibition ([5]; at 33.0 µM): 1% | growth inhibition [5, 18]: 100% (active) | growth inhibition ([5]; at 50.0 µM): 78.8% (active) | growth inhibition ([5]; at 100.0 µM): 22% | growth inhibition ([6]; at 1.2 µM): -61% | growth inhibition ([6]; at 3.7 µM): -47% | growth inhibition [6, 17]: 66% | growth inhibition ([6]; at 11.0 µM): -25% | growth inhibition ([6]; at 33.0 µM): -8% | growth inhibition [6, 18]: 99% (active) | growth inhibition ([6]; at 50.0 µM): 72.2% (active) | growth inhibition ([6]; at 100.0 µM): 7% | growth inhibition ([7]; at 1.2 µM): -19% | growth inhibition ([7]; at 3.7 µM): -12% | growth inhibition ([7]; at 11.0 µM): 6% | growth inhibition ([7]; at 33.0 µM): 26% | growth inhibition ([7]; at 100.0 µM): 29% | growth inhibition [8, 17]: 0% | growth inhibition [8, 18]: 38% | growth inhibition ([8]; at 50.0 µM): 84.3% (active) | growth inhibition ([9]; at 1.2 µM): 9% | growth inhibition ([9]; at 3.7 µM): 1% | growth inhibition ([9]; at 11.0 µM): 12% | growth inhibition ([9]; at 33.0 µM): 25% | growth inhibition ([9]; at 100.0 µM): 28% | growth inhibition [10, 17]: 46% | growth inhibition [10, 18]: 21% | growth inhibition ([10]; at 50.0 µM): 73.4% (active) | growth inhibition ([11]; at 1.2 µM): -17% | growth inhibition ([11]; at 3.7 µM): -15% | growth inhibition [11, 17]: -13% | growth inhibition ([11]; at 11.0 µM): -2% | growth inhibition ([11]; at 33.0 µM): 9% | growth inhibition [11, 18]: 39% | growth inhibition ([11]; at 50.0 µM): 68.6% | growth inhibition ([11]; at 100.0 µM): 21% | growth inhibition ([12]; at 1.2 µM): -35% | growth inhibition ([12]; at 3.7 µM): -29% | growth inhibition ([12]; at 11.0 µM): -11% | growth inhibition ([12]; at 33.0 µM): 23% | growth inhibition ([12]; at 100.0 µM): 47% | growth inhibition ([13]; at 1.2 µM): -38% | growth inhibition ([13]; at 3.7 µM): -33% | growth inhibition ([13]; at 11.0 µM): -4% | growth inhibition ([13]; at 33.0 µM): 10% | growth inhibition ([13]; at 100.0 µM): 42% | growth inhibition ([14]; at 1.2 µM): -20% | growth inhibition ([14]; at 3.7 µM): -8% | growth inhibition ([14]; at 11.0 µM): 15% | growth inhibition ([14]; at 33.0 µM): 40% | growth inhibition ([14]; at 100.0 µM): 46% | growth inhibition [15, 17]: 50% | growth inhibition [15, 18]: 100% (active) | growth inhibition ([15]; at 50.0 µM): 67.7% | growth inhibition ([16]; at 1.2 µM): -30% | growth inhibition ([16]; at 3.7 µM): -13% | growth inhibition ([16]; at 11.0 µM): -18% | growth inhibition ([16]; at 33.0 µM): 17% | growth inhibition ([16]; at 100.0 µM): 30%

C[CH2][Sn]([CH2]C)([O]S(C)(=O)=O)[O]S(C)(=O)=O
growth inhibition ([1]; at 1.2 µM): -24% | growth inhibition ([1]; at 3.7 µM): -17% | growth inhibition ([1]; at 11.0 µM): -24% | growth inhibition ([1]; at 33.0 µM): -10% | growth inhibition ([1]; at 100.0 µM): 11% | growth inhibition ([2]; at 1.2 µM): -27% | growth inhibition ([2]; at 3.7 µM): -9% | growth inhibition ([2]; at 11.0 µM): -15% | growth inhibition ([2]; at 33.0 µM): -12% | growth inhibition ([2]; at 100.0 µM): -2% | growth inhibition ([3]; at 1.2 µM): -28% | growth inhibition ([3]; at 3.7 µM): -30% | growth inhibition ([3]; at 11.0 µM): -25% | growth inhibition ([3]; at 33.0 µM): -14% | growth inhibition ([3]; at 100.0 µM): -19% | growth inhibition ([4]; at 1.2 µM): 0% | growth inhibition ([4]; at 3.7 µM): 0% | growth inhibition ([4]; at 11.0 µM): -11% | growth inhibition ([4]; at 33.0 µM): -7% | growth inhibition ([4]; at 100.0 µM): 37% | growth inhibition ([5]; at 1.2 µM): -21% | growth inhibition ([5]; at 3.7 µM): -6% | growth inhibition [5, 17]: 18% | growth inhibition ([5]; at 11.0 µM): -15% | growth inhibition ([5]; at 33.0 µM): -20% | growth inhibition [5, 18]: 57% | growth inhibition ([5]; at 50.0 µM): 76.2% (active) | growth inhibition ([5]; at 100.0 µM): 6% | growth inhibition ([6]; at 1.2 µM): -15% | growth inhibition ([6]; at 3.7 µM): -4% | growth inhibition [6, 17]: 13% | growth inhibition ([6]; at 11.0 µM): -9% | growth inhibition ([6]; at 33.0 µM): -4% | growth inhibition [6, 18]: 58% | growth inhibition ([6]; at 50.0 µM): 85.3% (active) | growth inhibition ([6]; at 100.0 µM): 16% | growth inhibition ([7]; at 1.2 µM): -21% | growth inhibition ([7]; at 3.7 µM): -18% | growth inhibition ([7]; at 11.0 µM): -17% | growth inhibition ([7]; at 33.0 µM): -10% | growth inhibition ([7]; at 100.0 µM): -9% | growth inhibition [8, 17]: 14% | growth inhibition [8, 18]: 58% | growth inhibition ([8]; at 50.0 µM): 50% | growth inhibition ([9]; at 1.2 µM): -78% | growth inhibition ([9]; at 3.7 µM): -94% | growth inhibition ([9]; at 11.0 µM): -65% | growth inhibition ([9]; at 33.0 µM): -103% | growth inhibition ([9]; at 100.0 µM): -62% | growth inhibition [10, 17]: 6% | growth inhibition [10, 18]: 18% | growth inhibition ([10]; at 50.0 µM): 46.2% | growth inhibition ([11]; at 1.2 µM): -28% | growth inhibition ([11]; at 3.7 µM): -25% | growth inhibition [11, 17]: 36% | growth inhibition ([11]; at 11.0 µM): -17% | growth inhibition ([11]; at 33.0 µM): -27% | growth inhibition [11, 18]: 50% | growth inhibition ([11]; at 50.0 µM): 45.5% | growth inhibition ([11]; at 100.0 µM): 24% | growth inhibition ([12]; at 1.2 µM): -56% | growth inhibition ([12]; at 3.7 µM): -44% | growth inhibition ([12]; at 11.0 µM): -46% | growth inhibition ([12]; at 33.0 µM): 3% | growth inhibition ([12]; at 100.0 µM): 55% | growth inhibition ([13]; at 1.2 µM): -51% | growth inhibition ([13]; at 3.7 µM): -29% | growth inhibition ([13]; at 11.0 µM): -33% | growth inhibition ([13]; at 33.0 µM): -37% | growth inhibition ([13]; at 100.0 µM): 0% | growth inhibition ([14]; at 1.2 µM): -27% | growth inhibition ([14]; at 3.7 µM): -16% | growth inhibition ([14]; at 11.0 µM): -22% | growth inhibition ([14]; at 33.0 µM): -7% | growth inhibition ([14]; at 100.0 µM): 15% | growth inhibition [15, 17]: 33% | growth inhibition [15, 18]: 80% (active) | growth inhibition ([15]; at 50.0 µM): 56.6%
